For 40 compounds, Potency and activity, negative = cytotoxicity results are on record in PubChem BioAssay (Tox21).

Results filed as inconclusive are left out. Where a call stands in place of a potency, no number is given. Active and inactive are the calls of the source. Calls follow the shape of the full dose curve.
Potency is read from the fitted curve at half-maximal effect.

The experiment in a line: qHTS assay for small molecules that induce genotoxicity in human embryonic kidney cells expressing luciferase-tagged ATAD5 - cell viability (AID 651634). Also: nearly all actives have a fitted effect of over 25% in size. The settings on record: HEK293T ATAD5-luc cells viability, CellTiter-Fluor, 15.5 h; series mostly up to 83.3 µM. An excerpt:
National Center for Advancing Translational Sciences [NCATS]
NIH Chemical Genomics Center [NCGC]
U.S. Environmental Protection Agency [EPA]
National Institutes of Environmental Health Sciences [NIEHS]
National Toxicology Program [NTP]
U.S. Food and Drug Administration [FDA]
Enhanced Level of Genome Instability Gene 1 (ELG1; human ATAD5) protein levels increase in response to various types of DNA damage. Using a luciferase reporter-gene tagged with ElG1, a cell-based assay [developed by Kyungjae Myung, NHGRI, NIH] was used to measure the induction of ATAD5 in human embryonic kidney cells (HEK293T). So, increase in luciferase activity can be used to identify the compounds that cause genetic stress. In addition to genotoxicity, these cells were also used to test for cytotoxicity by measuring the protease activity within live cells.
Tox21 Assay Protocol Summary:
For cytotoxicity screening, 2,000 cells in 5 uL/well were dispensed into white, solid-bottom 1536-well plates using a Multidrop Combi (Thermo Scientific) dispenser. Following transfer of 23 nL compound or DMSO vehicle by a pin tool, the plates were incubated 15.5 hr at 37C and 5% CO2. 1 ul CellTiter-Fluor reagent (Promega, Madison, WI) was then added to each plate and following 30 min incubation at 37C, fluorescence intensity was quantified on a ViewLux CCD-based plate reader.
Background: qHTS replaces the single test concentration by a dilution series.
On to `CC(=O)c1ccc2c(c1)N(CCCN1CCC(CCO)CC1)c1ccccc1S2`, for which the Potency entry is “inactive”.
With `CN(C)C(=O)NC1(c2ccccc2)CCN(CC[C@@]2(c3ccc(F)c(F)c3)CN(C(=O)c3ccccc3)CCO2)CC1`, the Potency entry was “inactive”.
Take `c1ccc(CNCCNCc2ccccc2)cc1`: the Potency entry is “inactive”.
The same measure, in the same setting: in the case of `Cc1ccccc1S(=O)(=O)O` it was “inactive”; in that of `CCN(CC)CCOC(=O)C(Cc1cccc2ccccc12)CC1CCCO1` (stereo not given), “inactive”.
As for `C/C=C/C(=O)CC`, the activity, negative = cytotoxicity was -7.15% [at 17.9 µM] (inactive).
For `C/C=C/C=C/CO`, the Potency result is “inactive”.
Still for that read-out and setting: the same measure for `O=C1CCC(=O)O1`: “inactive”; for `Cc1ncc(CO)c(C=O)c1O`: “inactive”.
The same measure, in the same setting: the same measure for `CCCCCC[C@@H](O)C/C=C\CCCCCCCC(=O)OC`: “inactive”; for `CCCCCCCCCCO[C@@H]1O[C@H](CO)[C@@H](O)[C@H](O)[C@H]1O`: “inactive”; for `O=C(O)C(S)C(S)C(=O)O` (stereo not given): “inactive”.
On the same count and under the same terms, the same measure for `CCCCCCCC/C=C\CCCCCCCC(=O)OCC`: “inactive”.
`CN(C)CCN(Cc1ccccc1)c1ccccn1`: the Potency result is “inactive”.
On the same count and under the same terms, the same measure for `CC(=O)c1ccc2c(c1)N(CCCN(C)C)c1ccccc1S2`: “inactive”; for `CN1CCC(=C2c3ccccc3Sc3ccccc32)CC1`: 26.6 µM (active); for `Cc1cc(N)c2cc(NC(=O)Nc3ccc4nc(C)cc(N)c4c3)ccc2n1`: “inactive”.
On the same count and under the same terms, the same measure for `CC1(c2ccccc2)OC(C(=O)O)=CC1=O` (stereo not given): “inactive”; for `Nc1c(CC(=O)O)cccc1C(=O)c1ccc(Br)cc1`: “inactive”.
On the same count and under the same terms, in the case of `Cc1cccc(Nc2ccccc2)c1` it was “inactive”; in that of `CC(C)=CCC/C(C)=C/CC/C(C)=C/CO`, “inactive”.
In the case of `COS(=O)(=O)C(F)(F)F`, the Potency result was “inactive”.
Same read-out and setting: the same measure for `O=S(c1cc(Cl)cc(Cl)c1O)c1cc(Cl)cc(Cl)c1O`: “inactive”.
Same read-out and setting: the same measure for `O=[N+]([O-])c1ccc2[nH]ncc2c1`: “inactive”.
The same measure, in the same setting: in the case of `CCCCCCCCCCCCCCCCCCOS(=O)(=O)O` it was “inactive”; in that of `COc1ccc(C(=O)c2ccc(OC)cc2O)c(O)c1`, “inactive”; in that of `OCc1cc(C(O)CNCCCCCCOCCCCc2ccccc2)ccc1O` (stereo not given), “inactive”.
With `CCC(=O)O[C@]1(C(=O)CCl)[C@@H](C)C[C@H]2[C@@H]3CCC4=CC(=O)C=C[C@]4(C)[C@@]3(F)[C@@H](O)C[C@@]21C`, the Potency result is “inactive”.
For the compound `COc1cc2nc(N3CCN(C(=O)C4COc5ccccc5O4)CC3)nc(N)c2cc1OC` (stereo not given), the Potency result was “inactive”.
On the same count and under the same terms, the same measure for `CN(C)c1ccc(C(c2ccccc2)c2ccc(N(C)C)cc2)cc1`: “inactive”; for `C[C@H](CCC(=O)O)[C@H]1CC[C@H]2[C@@H]3CC[C@@H]4C[C@H](O)CC[C@]4(C)[C@H]3C[C@H](O)[C@]12C`: “inactive”; for `CCCCCCCCCCCCCCCCOS(=O)(=O)O`: “inactive”.
The same measure, in the same setting: in the case of `CCN(CC)CCNc1ccc(CNC=O)c2sc3ccc(OC)cc3c(=O)c12` it was 4.86 µM (active); in that of `C=C(C)C(=O)OCCO`, “inactive”.
On the same count and under the same terms, the same measure for `CC[N+]1(CC)CCC(=C(c2ccccc2)c2ccccc2)C1C` (stereo not given): “inactive”; for `C#CCN(C)CCCOc1ccc(Cl)cc1Cl`: “inactive”.
Consider `COc1ccc(C(=O)N2CCN(CC(=O)N3CCOCC3)CC2)cc1`, for which the Potency result was “inactive”.
On the same count and under the same terms, in the case of `CCCOC(C(=O)OC1CCN(C)CC1)(c1ccccc1)c1ccccc1` it was “inactive”.
Same read-out and setting: in the case of `COc1ccc(C)cc1[N+](=O)[O-]` it was “inactive”.
Still for that read-out and setting: the same measure for `C=C1[C@H]2CC[C@@H]3[C@H]2C(C)(C)CCC[C@]13C`: “inactive”.
